# Measurements from the supplement of paper PMC4954754.
# ± gives the uncertainty stated by the source.
# System: HEK293T-Rex ERSE-FLuc
# Experiment: ERSE-FLuc reporter activation, triplicate confirmation, relative to 500 nM thapsigargin (% of thapsigargin); higher = stronger ATF6/ERSE reporter activation
# Conditions: 6.8 µM; 18 h; screen: confirmation
# Protocol: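 HEK293T-Rex cells stably expressing the ERSE-firefly luciferase (BiP promoter, ATF6-preferring) or XBP1-splicing Renilla luciferase (IRE1/XBP1s) reporter, 1536-well plates, compound at 6.8 µM for 18 hr at 37 °C; luminescence read […] and expressed as % activation = 100*(compound - median DMSO)/(median 500 nM thapsigargin - median DMSO). Primary screen was single-pass; confirmation screen in triplicate (mean ± SD).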
row,SMILES,ERSE-FLuc reporter activation
1,Cc1cc2nc(/C(C#N)=C/c3ccco3)[nH]c2cc1C,34.1 ± 8.6
2,COc1ccc(-c2csc(-c3ccc(O)cc3)n2)cc1,29.4 ± 5
3,O=C(COC(=O)c1ccc(O)c(O)c1)Nc1nc(-c2ccccc2)cs1,39.3 ± 5.9
4,Cc1cc(C)c(OCC(=O)N/N=C/c2ccc(O)c(O)c2)c(Br)c1,28.7 ± 6.2
5,Cc1nc(-c2coc3c(O)c(O)ccc3c2=O)cs1,25.2 ± 4.1
6,Cc1ccc(NC(=S)NC(=O)C(=O)Nc2ccccc2)cc1,139 ± 11
7,Cc1ccccc1NC(=O)c1sc2nc(N)c(C#N)c(-c3ccc(C(C)C)cc3)c2c1N,36.7 ± 3.3
8,Cc1ccc(O)c(NC(=O)c2cc(C3CC3)on2)c1,59.4 ± 7.7
9,Nc1nc(Nc2ccc(Cl)cc2)nc2ccccc12,30.7 ± 5.2
10,Cc1ccc(C)c(/C=N/Nc2nncc3ccccc23)c1,29.7 ± 1.9
11,Cc1cc(C)c2nc3sc(C(=O)N4CCCCC4)c(N)c3cc2c1,32.5 ± 8
12,COc1ccc(NC(=O)/C(Cl)=C\c2ccccc2)cc1,28.6 ± 2.2
13,O=C(Nc1ccccc1O)c1cc2ccccc2o1,33 ± 7.3
14,CCC(=O)N(Cc1cc2cc(C)ccc2n2nnnc12)C1CCCC1,33.5 ± 2.4
15,CCCc1cc(C(=O)Nc2cc(C)ccc2O)no1,83.4 ± 6.3
16,N#CC1=C(N)Oc2c(ccc3ccccc23)C1c1ccsc1 (stereo not drawn),25.8 ± 2.7
17,CCOc1cc(C2C(C(=O)OC3CCCCC3)=C(C)NC3=C2C(=O)CC(c2ccc(OC)cc2)C3)cc(Br)c1O (stereo not drawn),27.2 ± 9.1
18,COc1ccccc1/C=N/Nc1nc(-c2ccccc2)cc(=O)[nH]1,25.2 ± 1.8
19,N#CC1=C(N)Oc2c(ccc3ccccc23)C1c1ccccc1 (stereo not drawn),27.3 ± 3.3

row,SMILES,ERSE-FLuc reporter activation
1,O=C(CCCCCCC(=O)Nc1ccccc1)NO,59.2 ± 17
2,O=C(Nc1ccc2nc(NC(=O)C3CCCCC3)sc2c1)C1CCCCC1,26.5 ± 4.1
3,C(=N/Nc1nnc2c(n1)[nH]c1ccccc12)/c1c[nH]c2ccccc12,29.6 ± 8
4,COc1cccc(/C=N/NC(=O)c2n[nH]c3c2CCCC3)c1,31.5 ± 1.1
5,Nc1ccc2nc(/C=C/c3ccco3)[nH]c2c1,40.9 ± 9.5
6,CCOc1cccc(C(=O)Nc2ccc(Br)cn2)c1,26 ± 3.3
7,CC(Oc1ccc(Cl)cc1Cl)C(=O)NNC(=O)c1ccc(O)c(O)c1 (stereo not drawn),28.5 ± 5.5
8,CC(C)NC(=O)c1cc(-c2ccc(O)cc2)on1,25.8 ± 3
9,CCCCNC(=O)c1cc(-c2cccs2)on1,65.1 ± 6.3
10,Cc1ccc(O)c(N/C=C/C(=O)c2ccc(F)cc2)c1,140 ± 17
11,Nc1ccc(-c2nc3cc(N)c(Cl)cc3[nH]2)cc1,32.5 ± 3.7
12,C=CCNC(=O)c1cc(-c2ccc(F)cc2)on1,25.1 ± 4.7
13,O=C(Nc1ccc(O)cc1)c1ccc2ccccc2c1,28.3 ± 11
14,CNC(=O)c1ccccc1Nc1cc(NC(=O)Cc2ccc(F)c(F)c2)ncc1C(F)(F)F,54.6 ± 9
15,C=CCNC(=O)c1cc(-c2cccs2)on1,72.1 ± 6
16,O=C(N/N=C/c1cccc2ccccc12)c1ccc2c(c1)OCO2,29.9 ± 4.3
17,O=C(N/N=C\c1ccccc1[N+](=O)[O-])c1[nH]nc2c1CCc1ccccc1-2,31.4 ± 3
18,O=[N+]([O-])c1ccc2nc(/C=C/c3ccccc3)[nH]c2c1,25.2 ± 1.7
19,CC(=O)c1cccc(Nc2nc(-c3ccc(O)c(O)c3)cs2)c1,31.6 ± 5.1
